tim10-1 inh: growth inhibitors of tim10-1 mutant yeast | S. cerevisiae tim10-1 ts strain growth, BacTiter-Glo, 24 h | inhibition, % at 20 µM | actives 2.2% (n = 330,000) | AID 463190;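 active = inhibition of at least 40%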;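 also: mutant grown at 25 °C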
NALP1 inh: inhibitors of NALP1 inflammasome in yeast. S. cerevisiae NALP1/ASC/caspase-1 growth, X-gal OD620, 72 h. inhibition, % at 10 µM. actives 0.61% (n = 280,000). AID 2071; in the data active = inhibition mostly above about 24%, no sharp cut-off; inactive = mostly below about 32%
TIM10 inh: growth inhibitors of TIM10 yeast strain; S. cerevisiae TIM10 strain growth, BacTiter-Glo luminescence, 24 h; inhibition, % at 10 µM; actives 1.4% (n = 330,000);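 active = inhibition of 40% or more at the single tested concentration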;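 also: wild-type TIM10 isogenic control strain grown at permissive 25 °C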
tim23-1 inh: inhibits growth of tim23-1 mutant yeast. S. cerevisiae tim23-1 growth, BacTiter-Glo luminescence, 24 h. inhibition, % at 20 µM. actives 1.3% (n = 330,000);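 active = growth inhibition of the mutant yeast at or above 50%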;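 also: temperature-sensitive mutant grown at 25 °C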
NLRP3 yeast inh: inhibitors of NALP3 inflammasome in yeast | Yeast reconstituted NLRP3/ASC/caspase-1, beta-gal luminescence, 24 h | inhibition, % at 10 µM | actives 0.39% (n = 330,000);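 active = inhibition of 50% or more; inactive = inhibition below 50%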
V-ATPase pH: yeast V-ATPase proton transport regulation by pHLuorin; S. cerevisiae, pHLuorin cytosolic pH fluorescence; response, % at 10 µM; actives 0.37% (n = 350,000); AID 504577; in the data active = response mostly above about 7.3%, no sharp cut-off; inactive = mostly below about 5.4%; also: actives read high
A number is an active result; - = inactive; . = no result shown. Shown are actives, neighbours in structure and some others; about 4.2% of the full set was active somewhere.

SMILES	tim10-1 inh	NALP1 inh	TIM10 inh	tim23-1 inh	NLRP3 yeast inh	V-ATPase pH
O=C(CSc1cccc[n+]1[O-])Nc1ccccc1C(F)(F)F	-	.	-	-	-	-
COc1cccc(OC)c1OCCCOc1ccc([N+](=O)[O-])cc1Cl	-	-	-	-	-	-
Cc1cc(C)cc(Nc2nc3c([nH]2)c(=O)n(C)c(=O)n3C)c1	-	32	-	-	-	-
Cc1[nH]n(-c2ncc(-c3ccc(Cl)cc3)s2)c(=O)c1C(c1ccc(Cl)cc1)C(C#N)C#N (stereo unspecified)	-	-	-	-	-	-
Nc1nc2ccc(C(=O)Nc3ccccc3)cc2s1	-	-	-	-	-	-
Fc1ccc(C2CCCN2Cc2nc(Cc3ccccc3F)no2)cc1 (stereo unspecified)	-	24	-	-	-	-
Nc1nc(-c2ccc3c(c2)CCCC3)c(CC(=O)O)s1	-	37	-	-	-	-
CCOc1ncccc1C(=O)N1CCCSC1=Nc1ccccc1OC	-	-	-	-	-	-
CCOC(=O)C1C(=O)C(C(C)=O)C(=O)CC1CC(C)SCC (stereo unspecified)	-	44	-	-	-	-
CCn1ncc(C(=O)Nc2cccc(Cl)c2)c1C	-	45	-	-	-	-
CN1CCC(OC(=O)COc2ccc(Br)cc2)CC1	-	-	-	-	-	-
NNC(=S)NCc1cccnc1	-	74	-	-	-	-
CC(C)Cc1nnc(NS(=O)(=O)c2ccc([N+](=O)[O-])cc2)s1	-	-	-	-	-	-
Cc1nc(Nc2ccccc2)sc1C(=O)c1ccccc1	-	-	-	-	-	-
C=CCc1ccc(OCCOCCOc2ccc(C)cc2[N+](=O)[O-])c(OC)c1	-	-	-	-	-	-
O=C(Nc1c2c(nn1-c1ccccc1)CS(=O)(=O)C2)c1cccs1	-	-	-	-	-	-
CC(Oc1ccccc1)C(=O)OCC(=O)N1CC(=O)Nc2ccccc21 (stereo unspecified)	-	24	-	-	-	-
CN(C)S(=O)(=O)c1cccc2c1C(=O)c1ccccc1C2=O	-	-	-	-	-	-
O=C(CBr)Nc1c2c(nn1-c1ccccc1)CSC2	-	-	-	-	-	11
O=C1NCCN/C1=C\C(=O)c1ccc(Cl)cc1	-	39	-	-	-	-
O=C(Nc1cccc2ccccc12)N1CCN(c2ccccc2)CC1	-	-	-	-	-	-
COc1ccc(NC(=O)c2ccc([N+](=O)[O-])s2)c([N+](=O)[O-])c1	-	-	-	-	-	-
O=C(CC1SC(=O)N(c2ccccc2)C1=O)Nc1ccccc1 (stereo unspecified)	-	-	-	-	-	-
COc1cc(/C=N/NC(=O)c2ccc([N+](=O)[O-])cc2Cl)cc(Br)c1O	-	-	-	-	-	-
CN1CCN(c2nc(-c3cccc([N+](=O)[O-])c3)nc3ccccc23)CC1	-	39	-	-	-	-
SMILES	tim10-1 inh	NALP1 inh	TIM10 inh	tim23-1 inh	NLRP3 yeast inh	V-ATPase pH
Cc1nc(NC2=NCN(Cc3ccccc3)CN2)nc2ccccc12	.	32	.	.	.	.
C=CCN(CC=C)S(=O)(=O)c1ccc(NC(=S)NC(=O)/C=C/c2ccccc2)cc1	-	27	-	-	-	-
CSC(=N/N=C(\N)c1cnccn1)SC	-	-	-	-	-	-
C/C(=N\Nc1nc(C)cc(-c2ccccc2)n1)c1cccc(N)c1	-	-	-	-	-	-
O=C(Oc1cc(-c2ccccc2)no1)c1cccc(C(F)(F)F)c1	-	43	-	-	-	-
Fc1cccc(/C=N/Nc2ccc3ccccc3n2)c1	-	-	-	-	-	-
CCCOc1ccc(C(=O)C(CN2CCCC2)c2ccccc2)cc1 (stereo unspecified)	.	60	.	.	.	-
O=C(Nc1ccccc1)c1cc(-n2cnnc2)ccc1Cl	-	-	-	-	-	-
N=c1sccn1CC(=O)Nc1ccccc1Oc1ccccc1	-	38	-	-	-	-
C=CCN1CCCC1CNC(=O)c1cc2[nH]nnc2cc1OC (stereo unspecified)	-	.	-	-	-	15
O=C(NN=Cc1ccc2c(c1)CCN2)c1cccs1	.	.	.	.	.	-
COc1ccc(NC(=O)Nc2cc(C(=O)O)ccc2N2CC3CC(C2)c2cccc(=O)n2C3)c(OC)c1 (stereo unspecified)	-	-	-	-	-	-
CC1=C(C)/C(=N\OS(=O)(=O)c2ccc(C)cc2)C=CC1=O	.	-	.	.	.	10
O=[N+]([O-])c1ccc(N=Nc2c(Cl)cc(O)cc2Cl)cc1	.	99	.	.	.	-
NC(=S)N/N=C/c1ccccc1	-	-	-	-	-	-
Cc1nc(NC2=NCN(CCc3ccccc3)CN2)nc2ccccc12	.	37	.	.	.	.
COC(CNC(=O)c1cccc2c1C(=O)N(Cc1cccnc1)C2)OC	-	41	-	-	-	-
O=C1CN(C(=O)COC(=O)CNS(=O)(=O)/C=C/c2ccccc2)c2ccccc2N1	-	34	-	-	-	-
COc1cccc(-c2cc(C(=O)NCc3ccco3)no2)c1	-	29	-	-	-	-
Cc1ccc(-n2nc(C)cc2Nc2ncc(Cl)cc2Cl)cc1	-	-	-	-	-	-
CCN(CC)CCCNC(=O)c1ccc(N2CCCCC2)c(NS(=O)(=O)c2ccc(C)cc2)c1	-	24	-	-	-	-
O=C(c1ccccc1CCc1ccccc1)N1CCCC1	-	-	-	-	-	40
CN(C)n1cnc2ccsc2c1=O	-	30	-	-	-	-
COc1cc2nc(NCC3CCCO3)n3nc(-c4cccnc4)nc3c2cc1OC (stereo unspecified)	-	37	-	-	-	-
COc1ccc(CNC(=O)c2cccc(NC3=NC4CS(=O)(=O)CC4S3)c2)cc1 (stereo unspecified)	-	-	-	-	-	19
SMILES	tim10-1 inh	NALP1 inh	TIM10 inh	tim23-1 inh	NLRP3 yeast inh	V-ATPase pH
S=c1[nH]nc(-c2ccccc2)n1Cc1ccccc1	-	-	-	-	-	-
CC(=O)Oc1ccc2c(c1)c(C(C)=O)c(C)n2C	-	-	-	-	-	18
Cc1ccc(NC(Cc2cc(C)no2)c2ccccc2)cc1 (stereo unspecified)	-	-	-	-	-	-
CN(C)c1ccc(NC(=O)c2cccc(N3C(=O)CCC3=O)c2)cc1	-	40	-	-	-	-
CCOc1ccccc1C(=O)OCC(=O)Nc1ccc(OC(F)F)cc1	-	-	-	-	-	-
CCc1cccc(NS(=O)(=O)c2ccc3c(c2)NC(=O)CC(=O)N3)c1	-	36	-	-	-	-
c1ccc(C(CN2CCOCC2)c2ccccc2)cc1	-	-	-	-	-	-
CC1(C)Cc2ccccc2C(NNC(=O)c2ccc(Br)o2)=N1	-	-	-	-	-	-
COc1ccc(-c2nnc(C)c3nocc23)cc1	-	-	-	-	-	-
Cc1ccc(-n2nc(-c3ccco3)cc2C(=O)O)cc1	-	.	-	-	-	-
